Compounds with a hit are over-represented: about 7.2% of the library has one in this group of screens.
LASV entry inh: qHTS for Inhibitors of binding or entry into cells for Lassa Virus. Lassa virus pseudotype entry inhibition, cell reporter. Potency, µM (doses to about 37.9 µM), inactives show at the top dose activity change, negative = inhibition, usual class: inhibitors. 1.2% of 300,000 active. AID 540256, 2011; calls by dose curve; tested in HEK293 cells; note: nearly all actives have a fitted effect of over 50% in size
HCV inhibitor: qHTS Assay for Inhibitors of Hepatitis C Virus (HCV) | Huh7.5.1 HCVcc-Cre infection, luciferase reporter, 44 h | Potency, µM (highest dose often 41.8 µM), inactives show at the top dose activity change, negative = inhibition, usual class: inhibitors | 3.4% of 340,000 active | AID 651820, 2012
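Cells (1,000/well) were plated 4 h before compound, then infected with HCVcc-Cre virus (~0.5 moi). After 44 h further culture, infection was read as luciferase luminescence following a 15 min substrate incubation at room temperature.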
RE007 growth inh: qHTS Assay for Inhibitors of the HIV-1 protein Vpr. Potency, µM (series often up to 92.2 µM), without a hit: at the highest dose activity change, negative = less growth, hits mostly inhibitors. 0.21% of 360,000 active. S. pombe RE007 Vpr strain, BacTiter-Glo ATP luminescence, 24 h; active = well fitted falling curve with a large enough effect; inconclusive = small, poorly fitted or top-dose-only effect; inactive = no such curve, though single readings can be large or run the other way; note: nearly all actives have a fitted effect of over 50% in size
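Fission yeast strain RE007, carrying one chromosomally integrated HIV-1 vpr copy, was seeded at OD 0.01 in PMG+AL medium with 23 nL pinned compound. After 24 h at 30 °C and 99% humidity, viability was read by BacTiter-Glo luminescence.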
Marburg entry inh: qHTS for inhibitors of binding or entry into cells for Marburg Virus. Potency, µM (top dose mostly 37.8 µM), for inactives: top-dose activity change, negative = inhibition, hits mostly inhibitors. AID 540276, 2011. 1.8% of 300,000 active. Marburg virus pseudotyped entry inhibition, cell reporter; calls by dose curve; tested in HEK293 cells
FMDV antiviral: High Throughput Screening for Foot and Mouth Disease Virus Antivirals; 1.2% of 410,000 active; Potency, µM (top dose mostly 57.9 µM), without a hit: top-dose activity change, negative = inhibition, actives largely listed as inhibitors; FMDV antiviral cell-based qHTS; AID 1159524, 2015; calls by dose curve; tested in HEK293T cells; note: read-out not given here; nearly all actives have a fitted effect of over 45% in size
Sm TGR inh: qHTS Assay for the Inhibitors of Schistosoma Mansoni Peroxiredoxins. AID 485364, 2010. Potency, µM (titrated, usually from 114 µM), without a hit: top-dose activity change, negative = inhibition, hits mostly inhibitors. purified TGR, DTNB reduction, TNB absorbance 405 nm. Schistosoma mansoni thioredoxin glutathione reductase (TGR), Q962Y6. 3% of 360,000 active; note: nearly all actives have a fitted effect of over 60% in size
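TGR 20 nM + NADPH 100 uM (dispensed conc.), cpd preinc 15 min RT; start with NADPH (500 uM addition) then DTNB (15 mM addition). Kinetic TNB absorbance, 405 nm filter. Four-parameter Hill fit across titration.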
The depositor's hits bear a star; ? = inconclusive; / = no result shown; [ ] = another dose, or the depositor's remark. Unless noted, calls come from the whole dose curve; as a rule, active = well fitted curve in the direction sought with a large enough effect; inconclusive = small, poorly fitted or top-dose-only effect, or another doubt; inactive = no such curve, though single readings can be large; an effect the other way counts as inactive or inconclusive. % is set by controls: 0 for no effect and ±100 for the full control effect; potency is the fitted concentration of half-maximal effect.

SMILES	LASV entry inh	HCV inhibitor	RE007 growth inh	Marburg entry inh	FMDV antiviral	Sm TGR inh
Cc1c(C2=CCN(S(=O)(=O)c3ccc(CC(C)C)cc3)CC2)c2ccccc2n1CC(=O)N1CCCC1	-22%[46.1 µM]	/	/	-20%[46.1 µM]	0%	?
CCOC(=O)C1(CCOc2ccccc2)CCN(C(=O)c2ccc(-n3cccn3)cc2)CC1	?	?	-4%	?	22µM*	-12%
Cc1cc2c(cc1C)N(C(=O)CCl)CCN2C(=O)CCl	?	4µM*	-3%	?	8.9µM*	/
Cc1[nH]c2ccccc2c1N=Nc1ccccc1F	3%[46.1 µM]	10µM*	?	?	12%	4%
C=CCn1c(SCC(=O)Nc2c(C)n(C)n(-c3ccccc3)c2=O)nc2scc(-c3ccccc3)c2c1=O	-14%	?	23%	?	?	-8%
CCC(C)(C)n1nnnc1C(c1ccc(O)cc1)N1CCc2ccccc2C1 (configuration not stated)	4%	33%	-14%	14%[46.1 µM]	9%	?
CCOC(=O)c1cnc2c(ccc3ccccc32)c1NCCO	1%	11µM*	?	?	-2%	0%
CC1CCCCN1c1nc(-c2ccc(C(C)(C)C)cc2)nc2ccccc12 (configuration not stated)	?	/	/	/	-14%	2%
Cc1ccc(S(=O)(=O)/N=C2\C=C(NS(=O)(=O)c3ccccc3)C(=O)c3ccccc32)c(C)c1	-15%	-1%	-13%	0%[46.1 µM]	34%	/
COc1ccc(S(=O)(=O)Cc2ccc(C(=O)NCCc3cc(OC)ccc3OC)o2)cc1	?	-23%	1%	?	0%	0%
COc1ccc(C)c2sc(NC(=O)CCS(=O)(=O)c3ccccc3)nc12	?	?	9%	?	-17%	5µM*
CCOc1ccc(Nc2nc(N)c(C(=O)c3ccccc3Cl)s2)cc1	?	/	/	/	18%	-2%
O=c1/c(=C/c2ccco2)sc2n1CN(c1ccccc1)CN=2	-4%	2%	7%	28%	27%	-27%
O=C(NCc1cccnc1)c1ccc(-c2ccc(Cl)cc2)o1	/	?	-2%	/	33%	0%
Cc1ccccc1C(=O)Nc1ccc(-c2nc3ccc(C(=O)c4ccccc4)cc3[nH]2)cc1	?	11µM*	11%	?	?	3%
O=C(O)[C@H]1CCC(=O)N1Cc1ccco1	-1%	23%	0%	3%[46.1 µM]	10%	-15%
Cc1ccc(C(=O)Nc2ccc(NC(=O)c3cccs3)cc2)cc1[N+](=O)[O-]	/	-20%	-10%	/	-3%	/
CCN(CC)c1ccc(NC(=O)Cn2c3ncccc3c(=O)n2-c2ccccc2)c(C)c1	22%[46.1 µM]	/	/	/	4%	9%
O=C(c1ccccc1)N1CCOC12CCN(c1ncc(C(F)(F)F)cc1Cl)CC2	?	8%	11%	-27%	16µM*	21%
Cc1ccc(NC(=O)c2cccs2)cc1[N+](=O)[O-]	-10%	7.9µM*	-11%	-13%[46.1 µM]	25%	-17%
CN1C(=O)c2ccccc2Sc2ccc(NC(=O)N3CCN(c4cccc(Cl)c4)CC3)cc21	?	/	/	11µM*	-13%	-30%
O=C(Nc1cccc(-c2nnc(-c3ccco3)o2)c1)c1ccccc1	-26%[46.1 µM]	-27%	8%	?	-27%	6%
N/C(Cc1ccc(Cl)cc1Cl)=N\OC(=O)Cc1cccs1	?	25%	-21%	17%	27%	-11%
CCn1cc(C2=NC(C)CO2)c2ccccc21 (configuration not stated)	24%	?	6%	?	17%	-13%
CSc1ccccc1OCc1cc(C(=O)N2CCSCC2)no1	?	6%	-4%	?	0%	0%
SMILES	LASV entry inh	HCV inhibitor	RE007 growth inh	Marburg entry inh	FMDV antiviral	Sm TGR inh
COc1ccc(N2C(=O)/C(=C/c3ccc(C)o3)C(=O)NC2=S)c(OC)c1	/	5%	4%	/	20µM*	1.3µM*
C=CCNC(=O)c1c(N)n(Cc2ccco2)c2nc3ccccc3nc12	?	-26%	-5%	-30%	-27%	45µM*
COc1cc(/C=C/C(=O)OCC(=O)N2CC(=O)Nc3ccccc32)ccc1O	/	?	5%	/	-12%	45µM*
Cc1ccc(-c2cc(-c3ccccc3)cc(-c3ccccc3)[n+]2-c2ccccc2)cc1	/	6.3µM*	-17%	/	7.1µM*	-1%
O=S(=O)(c1ccccc1)c1nc(-c2ccco2)oc1N1CCCCC1	?	?	10%	0%[46.1 µM]	-6%	45µM*
CC(CNc1ccccc1O)C(=O)O (configuration not stated)	-4%	-6%	14%	3%	-16%	50µM*
CC1(C)CC(=O)C2=C(C1)c1c(ccc3ccccc13)NC2c1ccco1 (configuration not stated)	-15%	?	-1%	18%	48%	45µM*
O=C(Nc1ccc2nc3n(c(=O)c2c1)CCCC3)c1cc([N+](=O)[O-])ccc1F	3.3µM*	?	-16%	7.1µM*	20µM*	-11%
O=C1S/C(=C\c2ccc(N3CCOCC3)o2)C(=O)N1c1ccccc1	18%	32µM*	-7%	?	2%	?
CCS(=O)(=O)c1ncc(Cl)c(C(=O)NCc2ccccc2)n1	?	/	/	?	?	32µM*
COc1cccc(NC(=O)NC2(C(F)(F)F)Oc3ccccc3O2)c1	-19%	?	-5%	8.2µM*	-20%	40µM*
O=C(NCCn1cccc1)c1cccc2ccccc12	-2%	-2%	-9%	15%	27%	28µM*
COC(=O)c1cc(=O)n(-c2ccccc2)c(=Nc2ccccc2)s1	-1%	?	0%	1%	13µM*	40µM*
C[C@H]1CCC[C@]2(C)C[C@H]3OC(=O)C(CN4CCCCCC4)[C@H]3C=C12 (some centres not stated)	/	?	-21%	/	22µM*	0%
CN1[C@@H]2CC(OC(=O)[C@H](CO)c3ccccc3)C[C@@H]1[C@H]1O[C@H]12 (some centres not stated)	/	/	/	/	-1%	/
CC(=C\C(=O)O)/C(=C/c1ccc(C)o1)C(=O)O	?	-11%	-6%	3%	-5%	32µM*
